Experiment [1] can be described thus: small molecules captured by biotinylated probe aFSTL3 – biochemical, small-molecule microarray, fluorescence 635/667, stem cell growth factor project, primary screen (AID 1064).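 Note: measures binding of the biotinylated anti-FSTL3 antibody to printed compounds.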 Conditions: higher = more signal.
Experiment [2] can be described thus: binders from COS7 lysate, DM2A8 probe, primary screen, torsin A project, cell lysate, small-molecule microarray, fluorescence 635/667 (AID 1065). Conditions: higher = more signal, COS7 lysate expressing mutant human TOR1A.
A short description of experiment [3]: small molecules captured by biotinylated probe aFGF2 – biochemical, small-molecule microarray, fluorescence 635/667, stem cell growth factor project, primary screen (AID 1067).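 Note: measures binding of biotinylated aFGF2 protein to printed compounds on slides; z-score merges feature fluorescence and signal-to-noise across triplicate slides.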 The settings on record: higher = more signal.
Experiment [4] in a line: small molecules captured by biotinylated probe aFGF10 – biochemical, small-molecule microarray, fluorescence 635/667, stem cell growth factor project, primary screen (AID 1071).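 Note: score merges 667 nm spot intensity and signal to noise from triplicate slides.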 Conditions: higher = more signal.
Experiment [5] addresses Neurogenic locus notch homolog protein 2 (Homo sapiens) (UniProt Q04721). The experiment is described as follows: small molecules binding Notch2 protein – biochemical, small-molecule microarray, 635 nm fluorescence, stem cell growth factors, primary screen (AID 1073). The settings on record: higher = more signal.
The target of experiment [6] is Pro-neuregulin-1, membrane-bound isoform (Homo sapiens) (UniProt Q02297). The experiment can be described thus: small molecules binding neuregulin-1 protein – biochemical, small-molecule microarray, fluorescence 635/667, psychiatric disease protein project, primary screen (AID 1075).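 Note: score combines 667 nm spot fluorescence with signal to noise.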 Conditions: NRG1 binding, 635 nm fluorescence, higher = more signal.
Experiment [7] deals with Neuregulin-1 EGF-like domain. The experiment can be described thus: small molecules binding NRG1 EGF domain – biochemical, small-molecule microarray, 635 nm fluorescence, primary screen (AID 1081).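 Note: binding of the protein to compounds printed on small-molecule microarray slides.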 Conditions: higher = more signal.
Experiment [8] is described as follows: FRG1 expression reporter modulators in myotubes – cell-based, C2C12 myotubes, firefly/Renilla luciferase, luminescence, FRG1 inhibition for FSHD, primary screen (AID 1084). Conditions: FRG1 promoter luciferase, higher = more signal, called active from +8 up or from −8 down.
The nature of experiment [9]: small molecules captured by biotinylated probe aFST – biochemical, small-molecule microarray, fluorescence 635/667, stem cell growth factor project, primary screen (AID 1086).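 Note: score merges 667 nm fluorescence with signal-to-noise of each printed compound spot.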 The settings on record: higher = more signal.
A short description of experiment [10]: binders of probe aHhip on microarray, primary screen, stem cell growth factor project, biochemical, small-molecule microarray, fluorescence 635/667 (AID 1087).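 Note: score merges spot fluorescence at 667nm with spot signal to noise ratio.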 The settings on record: higher = more signal.
For experiment [11], the system named is PRMT1 (protein arginine N-methyltransferase 1). The experiment can be described thus: small molecules binding arginine methyltransferase PRMT1 – biochemical, small-molecule microarray, 635 nm fluorescence, primary screen (AID 1088).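 Note: binding of Prmt1 protein to compounds spotted on small-molecule microarray slides.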 The settings on record: higher = more signal.
The nature of experiment [12]: growth effects on S. cerevisiae YJM789 – YJM789 clinical isolate, OD600, 24 h, basal, primary screen (AID 1089).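 Note: growth of clinical yeast isolate S. cerevisiae YJM 789 seeded 1000 cells per well; test concentration not given here.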 Conditions: higher = more signal, called active from +8 up or from −8 down.
The nature of experiment [13]: S. pombe growth modifiers, basal conditions – strain 972, OD600, 24 h, no modulator, primary screen (AID 1090).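 Note: basal condition with compound alone and no growth modifier present; test concentration not given here.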 Conditions: S. pombe 972 growth, higher = more signal, called active from +8 up or from −8 down.
Experiment [14] in a line: budding yeast growth modifiers under rapamycin – strain BY4716, OD600, 96 h, primary screen (AID 1091). Note: test concentration not given here. Conditions: S. cerevisiae BY4716 + rapamycin, higher = more signal, called active from +8 up or from −8 down.
For experiment [15], the target named is Torsin-1A-interacting protein 2 (Homo sapiens) (UniProt Q8NFQ8). The experiment is described as follows: small molecules binding lysate-expressed LULL1 – cell lysate, human LULL1 lysate, 635/667 nm fluorescence, primary screen (AID 1092).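 Note: probe is lysate of COS7 cells overexpressing human LULL1; score merges per-feature 667 nm fluorescence with signal-to-noise.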 Conditions: small-molecule microarray, hLULL1 lysate binding, 635 nm fluorescence; higher = more signal.
A short description of experiment [16]: optical density change of DRC41 E. coli – strain DRC41, OD650, 24 h, E. coli filamentation project, primary screen (AID 1093).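 Note: MC1000 strain lacking acrAB efflux and sulA so SOS filamentation is blocked; test concentration not given here.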 Conditions: E. coli DRC41 growth, higher = more signal, called active from +8 up or from −8 down.
Experiment [17] is described as follows: probe aLefty2 binding to arrayed compounds – biochemical, biotinylated probe, 635/667 nm fluorescence, primary screen (AID 1094).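 Note: score merges spot fluorescence near 667 nm with spot signal-to-noise ratio.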 Conditions: small-molecule microarray, higher = more signal.
Experiment [18] concerns Noggin (protein binding on small-molecule microarray). The experiment can be described thus: small molecules binding Noggin protein – biochemical, 635/667 nm fluorescence, primary screen (AID 1095).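 Note: score merges 667 nm feature fluorescence with signal to noise over triplicate slides.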 The settings on record: 635 nm fluorescence, higher = more signal.
The target in experiment [19] is Neurogenic locus notch homolog protein 3 (Homo sapiens) (UniProt Q9UM47). The experiment is described as follows: small molecules binding NOTCH3 protein – biochemical, 635/667 nm fluorescence, primary screen (AID 1096). The settings on record: small-molecule microarray, 635 nm fluorescence, higher = more signal.
Experiment [20] can be described thus: probe aEGFR binding to arrayed compounds – biochemical, biotinylated probe, 635/667 nm fluorescence, primary screen (AID 1097).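 Note: probe is a biotinylated anti-EGFR antibody binding compounds printed on slides; score combines fluorescence near 667 nm and signal to noise of each spot.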 Conditions: small-molecule microarray, higher = more signal.

Calls of active or inactive are those of the source.

Sequence of Pro-neuregulin-1, membrane-bound isoform (Homo sapiens) (Q02297 whole entry, looked up, the tested form may be a part, canonical isoform): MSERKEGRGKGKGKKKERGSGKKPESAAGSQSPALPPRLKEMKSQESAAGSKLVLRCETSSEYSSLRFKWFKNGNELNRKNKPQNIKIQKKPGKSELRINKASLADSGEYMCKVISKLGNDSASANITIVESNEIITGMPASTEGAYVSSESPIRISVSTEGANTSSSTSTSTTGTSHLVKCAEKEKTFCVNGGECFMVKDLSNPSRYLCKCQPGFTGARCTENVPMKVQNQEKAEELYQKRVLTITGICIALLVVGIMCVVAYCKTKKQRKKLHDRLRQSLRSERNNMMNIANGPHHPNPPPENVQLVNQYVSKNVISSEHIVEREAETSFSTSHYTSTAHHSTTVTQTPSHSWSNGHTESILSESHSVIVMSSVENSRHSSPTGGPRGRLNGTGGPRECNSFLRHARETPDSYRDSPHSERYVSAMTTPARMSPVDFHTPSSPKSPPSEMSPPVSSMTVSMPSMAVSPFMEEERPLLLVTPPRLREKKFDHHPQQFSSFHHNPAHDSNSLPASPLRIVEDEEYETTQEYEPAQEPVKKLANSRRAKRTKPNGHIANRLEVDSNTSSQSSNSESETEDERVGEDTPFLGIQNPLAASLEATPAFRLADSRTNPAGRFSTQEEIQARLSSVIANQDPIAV
Sequence of Torsin-1A-interacting protein 2 (Homo sapiens) (Q8NFQ8 whole entry, looked up): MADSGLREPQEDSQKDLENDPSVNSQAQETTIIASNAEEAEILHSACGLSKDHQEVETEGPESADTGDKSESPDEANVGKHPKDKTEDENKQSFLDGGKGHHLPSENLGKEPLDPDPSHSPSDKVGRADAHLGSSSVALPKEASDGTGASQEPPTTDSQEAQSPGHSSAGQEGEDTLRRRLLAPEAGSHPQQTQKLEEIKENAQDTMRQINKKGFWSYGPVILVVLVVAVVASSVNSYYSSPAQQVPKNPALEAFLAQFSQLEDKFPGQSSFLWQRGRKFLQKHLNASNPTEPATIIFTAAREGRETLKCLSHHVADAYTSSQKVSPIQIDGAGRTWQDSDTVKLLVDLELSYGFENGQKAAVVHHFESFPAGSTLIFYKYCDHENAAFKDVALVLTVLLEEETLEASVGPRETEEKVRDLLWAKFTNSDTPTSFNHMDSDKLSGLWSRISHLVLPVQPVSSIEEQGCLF
Sequence of Neurogenic locus notch homolog protein 2 (Homo sapiens) (Q04721 whole entry, looked up, canonical isoform): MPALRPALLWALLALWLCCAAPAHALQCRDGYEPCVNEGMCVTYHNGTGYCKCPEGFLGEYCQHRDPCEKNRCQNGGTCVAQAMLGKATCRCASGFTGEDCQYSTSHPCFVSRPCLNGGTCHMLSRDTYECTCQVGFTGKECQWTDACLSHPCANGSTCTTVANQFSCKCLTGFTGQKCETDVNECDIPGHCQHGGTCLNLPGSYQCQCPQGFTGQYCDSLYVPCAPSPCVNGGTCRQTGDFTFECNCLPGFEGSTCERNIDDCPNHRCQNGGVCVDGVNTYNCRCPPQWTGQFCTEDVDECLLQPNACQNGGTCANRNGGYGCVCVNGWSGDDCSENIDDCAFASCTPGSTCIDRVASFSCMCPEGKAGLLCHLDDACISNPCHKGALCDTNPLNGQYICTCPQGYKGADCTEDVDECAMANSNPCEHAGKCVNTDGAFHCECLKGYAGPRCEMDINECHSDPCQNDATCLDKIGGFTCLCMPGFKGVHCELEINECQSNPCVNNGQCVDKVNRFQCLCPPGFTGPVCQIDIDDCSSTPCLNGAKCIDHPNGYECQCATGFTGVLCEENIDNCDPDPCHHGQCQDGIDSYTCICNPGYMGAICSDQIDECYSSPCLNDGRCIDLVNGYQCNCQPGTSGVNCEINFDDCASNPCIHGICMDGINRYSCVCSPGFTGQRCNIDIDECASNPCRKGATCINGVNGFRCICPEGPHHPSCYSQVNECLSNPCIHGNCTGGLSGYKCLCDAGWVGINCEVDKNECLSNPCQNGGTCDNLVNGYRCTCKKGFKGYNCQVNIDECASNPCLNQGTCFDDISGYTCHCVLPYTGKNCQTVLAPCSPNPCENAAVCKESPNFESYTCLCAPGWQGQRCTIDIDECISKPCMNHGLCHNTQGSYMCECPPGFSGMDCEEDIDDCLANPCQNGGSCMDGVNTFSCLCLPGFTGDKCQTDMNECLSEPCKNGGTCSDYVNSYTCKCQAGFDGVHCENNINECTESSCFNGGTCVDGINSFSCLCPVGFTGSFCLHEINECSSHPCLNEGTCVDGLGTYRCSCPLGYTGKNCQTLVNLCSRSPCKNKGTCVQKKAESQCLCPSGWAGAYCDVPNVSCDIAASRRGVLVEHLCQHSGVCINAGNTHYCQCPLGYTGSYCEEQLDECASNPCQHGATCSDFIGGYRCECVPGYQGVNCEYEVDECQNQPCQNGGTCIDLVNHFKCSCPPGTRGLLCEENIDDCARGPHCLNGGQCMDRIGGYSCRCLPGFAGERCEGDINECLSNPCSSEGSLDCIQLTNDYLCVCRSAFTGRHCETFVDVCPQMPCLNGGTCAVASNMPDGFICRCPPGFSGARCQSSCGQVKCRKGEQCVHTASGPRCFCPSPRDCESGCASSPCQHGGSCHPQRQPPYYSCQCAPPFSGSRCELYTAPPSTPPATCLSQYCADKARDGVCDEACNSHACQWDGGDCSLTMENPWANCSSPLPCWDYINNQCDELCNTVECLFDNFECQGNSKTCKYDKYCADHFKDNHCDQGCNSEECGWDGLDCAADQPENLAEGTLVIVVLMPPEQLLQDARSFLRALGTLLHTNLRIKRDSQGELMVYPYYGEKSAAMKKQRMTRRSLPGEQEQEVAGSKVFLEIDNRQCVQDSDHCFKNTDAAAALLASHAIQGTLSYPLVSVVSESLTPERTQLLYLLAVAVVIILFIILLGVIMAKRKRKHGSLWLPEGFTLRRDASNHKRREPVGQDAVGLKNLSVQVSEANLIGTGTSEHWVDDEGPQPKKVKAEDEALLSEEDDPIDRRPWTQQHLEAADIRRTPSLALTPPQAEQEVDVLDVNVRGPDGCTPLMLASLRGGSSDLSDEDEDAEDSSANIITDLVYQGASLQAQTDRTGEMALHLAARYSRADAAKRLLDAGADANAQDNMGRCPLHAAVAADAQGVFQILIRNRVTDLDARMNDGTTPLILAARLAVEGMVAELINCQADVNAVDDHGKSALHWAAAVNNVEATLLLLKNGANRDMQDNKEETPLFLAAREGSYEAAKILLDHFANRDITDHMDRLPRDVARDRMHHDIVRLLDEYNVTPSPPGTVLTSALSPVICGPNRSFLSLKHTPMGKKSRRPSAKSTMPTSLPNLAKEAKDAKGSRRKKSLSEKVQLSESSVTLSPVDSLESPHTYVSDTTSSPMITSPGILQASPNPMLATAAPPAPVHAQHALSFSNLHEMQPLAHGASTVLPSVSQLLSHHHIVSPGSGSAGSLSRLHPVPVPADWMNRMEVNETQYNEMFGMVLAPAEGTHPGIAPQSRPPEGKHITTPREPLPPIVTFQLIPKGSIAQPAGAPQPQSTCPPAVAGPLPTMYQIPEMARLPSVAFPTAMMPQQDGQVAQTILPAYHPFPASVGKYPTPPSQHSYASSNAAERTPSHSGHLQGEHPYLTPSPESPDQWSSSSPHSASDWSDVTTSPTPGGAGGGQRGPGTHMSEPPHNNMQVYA

In the case of `CCCNC(=O)[C@@]1(C)c2ccccc2C(=O)N(Cc2ccc(OC(F)(F)F)cc2)[C@H]1c1ccc(CO)cc1`, the composite z-score in [1] is 0.29; in experiment [2], -0.0811; in experiment [3], 0.015; in experiment [4], -0.387; in [5] it was -0.321; in experiment [6], 1.2. Also, the composite z-score in [7] was 1.3; in experiment [9], -0.337; in experiment [10], 0.28; in experiment [11], 0.294; in experiment [15], -0.416; in experiment [17] it was 0.0241. The composite z-score in experiment [18] is -0.432; in experiment [19], 0.13; in [20], -0.18. In addition, the z-score is -3.98 (inactive) in [8]; -0.446 (inactive) in experiment [12]; 0.242 (inactive) in [13]; -0.548 (inactive) in [14]; 0.922 (inactive) in experiment [16].

In the case of `COC(=O)c1c2oc(c1C(=O)OC)C(=O)N[C@H](Cc1ccccc1)Cn1nncc1C1(CCCCC1)NC(=O)N[C@H](CO)CC2`, the composite z-score in experiment [1] is -0.442; in [2], 0.158; in [3] it was -0.0853; in experiment [4], 0.108; in experiment [5] it was 0.0153; in experiment [6] it was -0.0781. Besides, the composite z-score is 0.646 in experiment [7]; 0.233 in experiment [9]; -0.212 in experiment [10]; 0.702 in experiment [11]; 1.03 in experiment [15]; -0.205 in experiment [17]. Also, the composite z-score in experiment [18] is 0.311; in experiment [19], 0.17; in experiment [20], -0.115. Besides, the z-score in experiment [8] is -1.33 (inactive); in experiment [12], 0.776 (inactive); in experiment [13] it was 0.414 (inactive); in experiment [14], -0.178 (inactive); in experiment [16], 1.17 (inactive).

Turning to `CCOC(=O)C[C@H]1[C@H](OC(=O)c2ccc(C(=O)c3ccccc3)cc2)[C@@H](NC(=O)c2ccc3ccccc3n2)c2cc(OCCCO)ccc2N1C(=O)c1ccc2ccccc2n1`, the composite z-score is -0.153 in experiment [1]; 0.0772 in experiment [2]; -0.16 in experiment [3]; 0.56 in experiment [4]; 0.876 in [5]; 1 in [6]. For the same molecule, the composite z-score in experiment [7] was 0.421; in experiment [9], 0.845; in experiment [10], -0.201; in experiment [11], 0.424; in experiment [15] it was 1.34; in experiment [17] it was 0.109. In addition, the composite z-score in experiment [18] came out at 0.192; in experiment [19], 0.486; in experiment [20], 0.0746. The z-score was -2.18 (inactive) in experiment [8]; 0.179 (inactive) in experiment [12]; 0.0242 (inactive) in experiment [13]; 0.418 (inactive) in experiment [14]; 1.12 (inactive) in experiment [16].

As to `CO[C@H]1O[C@H](CO)[C@@H](OC(=O)Nc2ccccc2-c2ccccc2)[C@H](OC(=O)Nc2ccccc2-c2ccccc2)[C@H]1OC(=O)Nc1ccccc1-c1ccccc1`, the composite z-score in [1] is -0.0136; in [2], 1.68; in experiment [3], 0.17; in experiment [4] it was 1.17; in experiment [5] it was 1.4; in experiment [6], 0.885. The composite z-score in [7] came to 1.42; in experiment [9], 0.374; in [10], 0.245; in [11] it was 1.54; in [15] it was 3.23; in experiment [17], 0.115. The composite z-score in [18] was 0.65; in [19], 1.08; in [20], 0.0553. Further, the z-score in [8] is 0.849 (inactive); in experiment [12] it was 3.06 (inactive); in [13] it was 2.48 (inactive); in experiment [14], 10.6 (active); in [16] it was 0.956 (inactive).

For `C=C(CCCC)C(=O)CC[C@H](OC(C)=O)c1ccc(CO)o1`, the composite z-score in experiment [1] is -0.282; in experiment [2], 0.0494; in [3], -0.0985; in experiment [4], -0.0414; in experiment [5], -0.366; in [6], -0.119. Further, the composite z-score was 0.798 in experiment [7]; -0.402 in experiment [9]; -0.0994 in experiment [10]; 1.47 in [11]; 0.616 in experiment [15]; -0.0339 in experiment [17]. Further, the composite z-score was 0.53 in experiment [18], 0.137 in [19] and -0.182 in [20]. For the same molecule, the z-score was -0.463 (inactive) in experiment [8]; 1.04 (inactive) in experiment [12]; -1.43 (inactive) in experiment [13]; -0.181 (inactive) in [14]; 1.38 (inactive) in [16].

The record behind these values is PubChem BioAssay.
